Here are results for eleven molecules from PubChem BioAssay (NCATS).

In one assay the test system is N140. Put plainly: qHTS profiling for inhibitors of Plasmodium falciparum proliferation (AID 504749). Note: potency is the fitted concentration of half-maximal effect. The note with it: P. falciparum in erythrocytes, SYBR Green DNA, 72 h; series mostly up to 28.7 µM. The essentials:
(§1)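 Each compound contacts P. falciparum-infected red blood cells for 72 h at 37 C; lysis buffer (Tris, EDTA, saponin, Triton X, SYBR Green I) is added and fluorescence measured next morning; values normalized to controls.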

In a further assay the test system is P93_24. Described as above. The settings on record: P. falciparum in erythrocytes, SYBR Green DNA, 72 h; series mostly up to 28.7 µM. The gist of the method: as §1
In the next assay the test system is P94_40. The assay is described as above. The note with it: P. falciparum in erythrocytes, SYBR Green DNA, 72 h; series mostly up to 28.7 µM. The essentials: as §1
The next assay concerns PAD. The description is as above. The settings on record: P. falciparum in erythrocytes, SYBR Green DNA, 72 h; series mostly up to 28.7 µM. The essentials:
as §1

A further assay deals with PC15. The assay is described as above. The settings on record: P. falciparum in erythrocytes, SYBR Green DNA, 72 h; series mostly up to 28.7 µM. The gist of the method: as §1
A further assay relates to PC26. Described as above. The settings on record: P. falciparum in erythrocytes, SYBR Green DNA, 72 h; series mostly up to 28.7 µM. The essentials: as §1
The next assay concerns PC49. The assay is described as above. The note with it: P. falciparum in erythrocytes, SYBR Green DNA, 72 h; series mostly up to 28.7 µM. The gist of the method:
as §1

For the next assay, the system named is SC27B. Described as above. The note with it: P. falciparum in erythrocytes, SYBR Green DNA, 72 h; series mostly up to 28.7 µM. The essentials:
as §1

Another assay relates to TAB109. The description is as above. The settings on record: P. falciparum in erythrocytes, SYBR Green DNA, 72 h; series mostly up to 28.7 µM. The essentials: as §1
For another assay, the system named is TAB113. Described as above. The note with it: P. falciparum in erythrocytes, SYBR Green DNA, 72 h; series mostly up to 28.7 µM. The essentials:
as §1

For the next assay, the system named is TAB165. Described as above. The note with it: P. falciparum in erythrocytes, SYBR Green DNA, 72 h; series mostly up to 28.7 µM. The gist of the method:
as §1

For assay [1], the system named is CRL-7250. Briefly: Cytotoxic Profiling of Annotated Libraries Using Quantitative High-Throughput Screening (AID 1296008). For max response: % is set by controls: 0 for no effect and ±100 for the full control effect. Note: potency is the fitted concentration of half-maximal effect. The note with it: Five cell lines viability, CellTiter-Glo ATP luminescence, 48-72 h; max response: hits give low values. The gist of the method: (§2)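 Cells exposed to compounds for 48 or 72 hr at 37 degrees Celsius. Viability read as ATP-coupled luminescence with CellTiter-Glo after 10 min at room temperature.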
(In general: In ATP-based viability assays light output follows the ATP content of the culture.)

The test system of the next assay is HEK293. Described as above. The note with it: Five cell lines viability, CellTiter-Glo ATP luminescence, 48-72 h; max response: hits give low values. The gist of the method: as §2
Assay [2] relates to HaCat. The assay is described as above. The note with it: Five cell lines viability, CellTiter-Glo ATP luminescence, 48-72 h; max response: hits give low values. The essentials:
as §2

A further assay concerns KB-3-1. The description is as above. The note with it: Five cell lines viability, CellTiter-Glo ATP luminescence, 48-72 h; max response: hits give low values. The essentials:
as §2

The next assay relates to NIH3T3. The description is as above. The settings on record: Five cell lines viability, CellTiter-Glo ATP luminescence, 48-72 h; max response: hits give low values. The gist of the method: as §2
The next assay has as its system W2. Put plainly: qHTS profiling for inhibitors of Plasmodium falciparum proliferation (AID 504749). Note: potency is the fitted concentration of half-maximal effect. The settings on record: P. falciparum in erythrocytes, SYBR Green DNA, 72 h; series mostly up to 28.7 µM. The essentials: as §1
Background: qHTS replaces the single test concentration by a dilution series.

Assay [3] has as its system HACAT. Put plainly: qHTS assay to identify novel small-molecules to repurpose for Merkel cell carcinoma treatment (AID 1296009). The settings on record: MCC and control cell lines, CellTiter-Glo viability, 72 h; at 44.8 µM (top of the series) unless noted. The essentials: (§3)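 Dose-response viability screen; 72 hr exposure at 37 degree celsius; CellTiter-Glo added, 10 min room temperature, luminescence read; RLUs scaled between no-cell and DMSO wells.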

For assay [4], the system named is CRL-7250. The assay is described as above. The note with it: MCC and control cell lines, CellTiter-Glo viability, 72 h; series mostly up to 44.8 µM. The essentials:
as §3

In another assay the test system is HEK293T. The assay is described as above. The settings on record: MCC and control cell lines, CellTiter-Glo viability, 72 h; at 44.8 µM (top of the series). The gist of the method:
as §3

“And” between values parts separate entries of the source, which are not always exact repeats. Equal values may be shown once. Results filed as inconclusive are left out. Unmarked numbers belong to inactive results. The source made the active and inactive calls. Calls come from the whole dose curve; as a rule, active = well fitted inhibition curve with a large enough effect; inconclusive = small, poorly fitted or top-dose-only effect; inactive = flat fitted curve, though single readings scatter.
Note: nearly all actives have a fitted effect of over 60% in size.

`NCC(O)c1ccc(O)cc1` (stereo not drawn): the Potency entry with N140, with P93_24, in the assay with P94_40, in the assay on PAD, with PC15 and in the assay on PC26 was “inactive” throughout. Also, the Potency entry in the assay on PC49, in the assay with SC27B, in the assay on TAB109, with TAB113 and in the assay on TAB165 was “inactive” throughout. Also, the max response is 4.85% in the assay on CRL-7250 [1]; 4.81% in the assay on HEK293; -2.74% in the assay with HaCat [2]; -4.37% with KB-3-1; -5.72% with NIH3T3.
As for `Nc1ccncc1`, the Potency entry in the assay on N140, in the assay on P93_24, in the assay on P94_40, in the assay with PAD, in the assay on PC15 and in the assay with PC49 was “inactive” throughout. In addition, the Potency entry with SC27B, with TAB109, in the assay on TAB113, in the assay on TAB165 and with W2 was “inactive” throughout. Moreover, the max response was 4.16% with CRL-7250 [1], -0.798% in the assay with HEK293, 14.9% in the assay on KB-3-1 and 2.18% in the assay on NIH3T3. Moreover, the call with HaCat [2] and in the assay with HACAT [3] was inactive.
For `C[C@]12CC[C@H]3[C@@H](CCC4=CC(=O)CC[C@@H]43)[C@@H]1CC[C@@H]2OC(=O)CCc1ccccc1`, the max response in the assay with CRL-7250 [1] was -4.34%; in the assay with HaCat [2] it was 1.58%; in the assay with NIH3T3 it was -2.8%. In addition, in the assay on HEK293, the Potency is 23.7 µM (active).
For the molecule `CC(C)(C)NCC(O)c1cc(Cl)c(N)c(Cl)c1` (stereo not drawn), the Potency in the assay with N140 is 8.91 µM (active); with P94_40, 7.94 µM (active); with PAD, 7.94 µM (active); in the assay with W2 it was 6.75 µM (active). The outcome with CRL-7250 [1], in the assay with NIH3T3 and with CRL-7250 [4] was inactive. Further, the results for the max response in the assay with HEK293, in the assay on HaCat [2] and in the assay with KB-3-1 were -10.9%, -3.36% and -14.9%, respectively.
Turning to `O=P1(NCCCl)OCCCN1CCCl` (stereo not drawn), the Potency result in the assay with N140, in the assay on P93_24, in the assay with P94_40, in the assay on PAD, in the assay on PC15 and in the assay on PC26 was “inactive” throughout. Also, the Potency result in the assay with PC49, in the assay on SC27B, in the assay with TAB109, in the assay with TAB113 and in the assay with TAB165 was “inactive” each time. In addition, the max response in the assay on CRL-7250 [1] is -12.2%; with HEK293, 3.55%; in the assay on KB-3-1 it was 0.482% and 4.18%; with NIH3T3, -11.2% and -20.7%. The molecule was classed as inactive in the assay with HaCat [2] and with HACAT [3].
Take `NCC(CC(=O)O)c1ccc(Cl)cc1` (stereo not drawn): the Potency entry in the assay on N140, with P93_24, with P94_40, with PAD, in the assay with PC15 and in the assay with PC26 was “inactive” throughout. Besides, the Potency entry with PC49, with SC27B, with TAB109, in the assay with TAB113, with TAB165 and with W2 was “inactive” throughout. Further, the max response with CRL-7250 [1] is 2.02%; in the assay with HEK293, -1.23%; with KB-3-1 it was 2.79%; with NIH3T3 it was 0.0761%. Further, the result in the assay on HaCat [2] was inactive. The outcome with HACAT [3] was “inactive [at 0.588 µM]”.
Consider `CCC(=O)C(CC(C)N(C)C)(c1ccccc1)c1ccccc1` (stereo not drawn), for which the max response in the assay on CRL-7250 [1] is -4.65%; in the assay with KB-3-1, -25%; with NIH3T3, -1.89%. In the assay with HEK293, the Potency was 30.9 µM (active). The result in the assay on HaCat [2] was inactive. In addition, the outcome with HACAT [3] is “inactive [at 92 µM]”.
Take `N#CC(C#N)=Cc1ccc(O)c(O)c1`: the Potency entry in the assay with N140, with P93_24, with P94_40, in the assay with PAD, with PC15 and in the assay on PC26 was “inactive” each time. In addition, the Potency entry with PC49, with SC27B and in the assay on TAB165 was “inactive” in each case. Moreover, the max response in the assay with CRL-7250 [1] was -16.4%; in the assay on HEK293, -18.8%; in the assay with KB-3-1 it was 1.48%; with NIH3T3, -19.5%. Moreover, the call in the assay on HaCat [2] and with HACAT [3] was inactive.
As for `CC[N+](CC)(CC)CC`, the Potency result in the assay on N140, in the assay with P93_24, in the assay with P94_40, with PAD, with PC15 and with PC49 was “inactive” in each case. The Potency result with SC27B, in the assay on TAB109, in the assay on TAB113, with TAB165 and with W2 was “inactive” in each case. Moreover, the result with CRL-7250 [1], with NIH3T3 and in the assay with CRL-7250 [4] was inactive. For the same molecule, the max response is -5.65% in the assay with HEK293, -5.59% in the assay with HaCat [2] and -7.23% in the assay on KB-3-1.
Consider `CCOP(=S)(OCC)Oc1cc(C)nc(C(C)C)n1`, for which the Potency entry with N140, in the assay with P93_24, in the assay with P94_40, in the assay on PAD, with PC15 and with PC26 was “inactive” in each case. Besides, the Potency entry in the assay on PC49, with SC27B, with TAB109, in the assay with TAB113, with TAB165 and in the assay on W2 was “inactive” throughout. In addition, the max response in the assay on CRL-7250 [1] was 1.07%; in the assay on HaCat [2], 0.572%; in the assay on KB-3-1, 7.03%; with NIH3T3, -12%. Moreover, the molecule was called inactive in the assay on HEK293 and in the assay on HEK293T.
With `CC(C)(N)Cc1ccc(Cl)cc1`, the Potency entry in the assay with P93_24, in the assay with P94_40, with PAD, with PC15, with PC49 and in the assay with SC27B was “inactive” throughout. The Potency entry with TAB109, with TAB113 and in the assay with TAB165 was “inactive” each time. In addition, the max response is 0.791% in the assay on CRL-7250 [1], 3.33% in the assay with HEK293 and -1.79% in the assay on KB-3-1. The result in the assay with HaCat [2], with NIH3T3 and in the assay on HACAT [3] was inactive.
